Experiment [1] deals with Tyrosine-protein kinase SYK (Homo sapiens) (UniProt P43405). Conditions: at 1 µM.
In experiment [2] the target is T1, Tyrosine-protein kinase Tec (Homo sapiens) (UniProt P42680).
T1 sequence (whole entry): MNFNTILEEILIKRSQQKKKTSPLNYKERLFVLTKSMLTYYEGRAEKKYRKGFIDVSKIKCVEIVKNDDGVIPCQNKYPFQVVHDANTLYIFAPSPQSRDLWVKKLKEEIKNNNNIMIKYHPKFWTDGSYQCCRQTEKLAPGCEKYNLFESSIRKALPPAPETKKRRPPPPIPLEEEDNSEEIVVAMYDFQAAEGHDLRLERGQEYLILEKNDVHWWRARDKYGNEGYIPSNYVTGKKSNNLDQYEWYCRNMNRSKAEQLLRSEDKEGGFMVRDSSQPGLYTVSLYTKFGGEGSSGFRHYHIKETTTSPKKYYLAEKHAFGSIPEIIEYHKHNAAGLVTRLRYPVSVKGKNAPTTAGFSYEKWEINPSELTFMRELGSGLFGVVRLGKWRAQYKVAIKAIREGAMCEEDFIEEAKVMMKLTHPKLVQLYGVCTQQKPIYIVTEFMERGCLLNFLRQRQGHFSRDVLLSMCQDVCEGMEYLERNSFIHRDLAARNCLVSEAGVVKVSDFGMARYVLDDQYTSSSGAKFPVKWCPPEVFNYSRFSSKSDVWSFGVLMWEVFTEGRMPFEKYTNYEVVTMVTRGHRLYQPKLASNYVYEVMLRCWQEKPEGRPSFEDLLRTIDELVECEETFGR
Conditions: at 0.1 µM.

Experiment [3] has as its target T1, Tyrosine-protein kinase Tec (Homo sapiens). Conditions: at 1 µM.
The target in experiment [4] is Angiopoietin-1 receptor (Homo sapiens) (UniProt Q02763). To be noted: at 0.1 µM.
Experiment [5] shares this target. Conditions: at 1 µM.
The target of experiment [6] is T2, Non-receptor tyrosine-protein kinase TNK1 (Homo sapiens) (UniProt Q13470).
T2 sequence (whole entry): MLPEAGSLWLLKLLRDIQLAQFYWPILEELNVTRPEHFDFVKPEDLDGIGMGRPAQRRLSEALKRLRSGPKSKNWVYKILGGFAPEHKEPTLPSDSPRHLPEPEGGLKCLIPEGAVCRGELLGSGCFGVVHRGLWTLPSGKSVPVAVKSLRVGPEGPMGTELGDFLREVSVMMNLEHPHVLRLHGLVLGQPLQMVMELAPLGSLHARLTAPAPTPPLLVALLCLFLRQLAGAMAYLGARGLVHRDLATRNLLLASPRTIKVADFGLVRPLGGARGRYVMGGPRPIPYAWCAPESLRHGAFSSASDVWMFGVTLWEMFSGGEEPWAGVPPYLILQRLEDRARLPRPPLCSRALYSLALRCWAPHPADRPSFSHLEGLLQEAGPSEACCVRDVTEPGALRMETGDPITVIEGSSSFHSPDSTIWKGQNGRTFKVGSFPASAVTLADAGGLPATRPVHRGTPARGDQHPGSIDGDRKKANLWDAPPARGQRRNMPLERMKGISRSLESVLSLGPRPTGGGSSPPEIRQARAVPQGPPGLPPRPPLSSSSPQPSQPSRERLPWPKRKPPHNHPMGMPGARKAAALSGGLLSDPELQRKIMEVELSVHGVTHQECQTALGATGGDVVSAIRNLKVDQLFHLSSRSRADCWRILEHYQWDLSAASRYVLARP
To be noted: at 0.1 µM.

Experiment [7] has as its target T2, Non-receptor tyrosine-protein kinase TNK1 (Homo sapiens). Conditions: at 1 µM.
For experiment [8], the target named is Activated CDC42 kinase 1 (Homo sapiens) (UniProt Q07912). To be noted: at 0.1 µM.
The target is the same in experiment [9]. Conditions: at 1 µM.
Experiment [10] has as its target High affinity nerve growth factor receptor (Homo sapiens) (UniProt P04629). To be noted: at 0.1 µM.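 Further: each value is a mean of replicate percent inhibition readings against TRKA kinase.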

Inhibition data for 17 compounds are collected here from ChEMBL document CHEMBL1961873, “Compounds: GSK PKIS; Assays: Nanosyn kinase panel” (2012).

Chain of Activated CDC42 kinase 1 (Homo sapiens) (Q07912 whole entry, looked up): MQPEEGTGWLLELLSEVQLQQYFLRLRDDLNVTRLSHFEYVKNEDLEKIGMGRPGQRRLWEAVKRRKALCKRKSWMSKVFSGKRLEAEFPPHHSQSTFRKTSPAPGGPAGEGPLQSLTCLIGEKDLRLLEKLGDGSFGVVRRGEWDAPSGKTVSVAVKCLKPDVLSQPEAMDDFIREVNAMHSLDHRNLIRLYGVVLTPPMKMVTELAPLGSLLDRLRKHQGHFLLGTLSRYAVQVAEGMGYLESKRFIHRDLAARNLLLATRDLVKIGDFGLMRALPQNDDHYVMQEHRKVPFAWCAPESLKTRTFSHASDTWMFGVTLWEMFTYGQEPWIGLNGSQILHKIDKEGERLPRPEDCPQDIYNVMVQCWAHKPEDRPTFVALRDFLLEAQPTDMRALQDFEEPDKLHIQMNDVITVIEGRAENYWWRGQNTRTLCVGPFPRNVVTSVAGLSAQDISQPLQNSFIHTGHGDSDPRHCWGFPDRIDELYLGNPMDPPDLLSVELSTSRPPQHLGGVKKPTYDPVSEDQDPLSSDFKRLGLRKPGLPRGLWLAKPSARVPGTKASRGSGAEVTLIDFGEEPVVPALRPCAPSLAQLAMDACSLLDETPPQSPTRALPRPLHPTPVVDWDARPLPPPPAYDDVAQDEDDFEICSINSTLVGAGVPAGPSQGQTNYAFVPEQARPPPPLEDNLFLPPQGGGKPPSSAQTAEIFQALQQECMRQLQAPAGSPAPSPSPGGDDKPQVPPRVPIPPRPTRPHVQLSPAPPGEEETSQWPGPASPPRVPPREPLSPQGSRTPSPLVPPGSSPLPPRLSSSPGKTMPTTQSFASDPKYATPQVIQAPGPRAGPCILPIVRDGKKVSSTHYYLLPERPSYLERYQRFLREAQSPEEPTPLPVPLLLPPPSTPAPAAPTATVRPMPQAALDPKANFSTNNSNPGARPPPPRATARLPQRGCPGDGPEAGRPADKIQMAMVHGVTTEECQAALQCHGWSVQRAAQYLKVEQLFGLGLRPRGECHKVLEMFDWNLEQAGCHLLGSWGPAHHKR
Chain of Angiopoietin-1 receptor (Homo sapiens) (Q02763 whole entry): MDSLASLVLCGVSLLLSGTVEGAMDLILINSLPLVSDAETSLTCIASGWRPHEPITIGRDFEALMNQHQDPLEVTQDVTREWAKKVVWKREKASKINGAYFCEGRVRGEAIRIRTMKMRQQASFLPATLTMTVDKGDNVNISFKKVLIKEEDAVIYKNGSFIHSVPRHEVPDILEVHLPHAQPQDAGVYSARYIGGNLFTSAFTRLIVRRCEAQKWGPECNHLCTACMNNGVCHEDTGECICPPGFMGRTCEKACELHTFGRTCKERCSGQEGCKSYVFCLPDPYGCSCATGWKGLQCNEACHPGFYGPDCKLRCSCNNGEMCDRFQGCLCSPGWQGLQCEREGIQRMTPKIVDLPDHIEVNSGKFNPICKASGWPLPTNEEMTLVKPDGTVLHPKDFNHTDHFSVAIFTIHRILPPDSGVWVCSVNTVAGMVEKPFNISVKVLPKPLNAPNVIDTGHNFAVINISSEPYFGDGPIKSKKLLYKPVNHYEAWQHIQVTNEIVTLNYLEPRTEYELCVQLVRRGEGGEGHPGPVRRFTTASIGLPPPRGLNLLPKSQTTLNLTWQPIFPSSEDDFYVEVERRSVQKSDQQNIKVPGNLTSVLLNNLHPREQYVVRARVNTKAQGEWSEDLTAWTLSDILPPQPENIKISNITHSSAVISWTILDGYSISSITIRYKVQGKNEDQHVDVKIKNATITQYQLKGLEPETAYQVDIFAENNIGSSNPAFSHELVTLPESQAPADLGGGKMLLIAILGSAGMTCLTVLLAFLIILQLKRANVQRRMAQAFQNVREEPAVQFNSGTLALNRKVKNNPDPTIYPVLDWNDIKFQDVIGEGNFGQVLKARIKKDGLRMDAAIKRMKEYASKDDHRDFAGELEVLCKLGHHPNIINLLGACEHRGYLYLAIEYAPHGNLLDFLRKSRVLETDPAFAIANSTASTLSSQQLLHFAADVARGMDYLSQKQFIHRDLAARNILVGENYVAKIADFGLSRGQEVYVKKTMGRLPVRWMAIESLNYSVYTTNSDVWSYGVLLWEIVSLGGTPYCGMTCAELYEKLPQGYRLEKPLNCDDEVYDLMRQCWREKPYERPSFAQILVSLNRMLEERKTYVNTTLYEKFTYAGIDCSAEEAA
Chain of High affinity nerve growth factor receptor (Homo sapiens) (P04629 33-796 limits assumed): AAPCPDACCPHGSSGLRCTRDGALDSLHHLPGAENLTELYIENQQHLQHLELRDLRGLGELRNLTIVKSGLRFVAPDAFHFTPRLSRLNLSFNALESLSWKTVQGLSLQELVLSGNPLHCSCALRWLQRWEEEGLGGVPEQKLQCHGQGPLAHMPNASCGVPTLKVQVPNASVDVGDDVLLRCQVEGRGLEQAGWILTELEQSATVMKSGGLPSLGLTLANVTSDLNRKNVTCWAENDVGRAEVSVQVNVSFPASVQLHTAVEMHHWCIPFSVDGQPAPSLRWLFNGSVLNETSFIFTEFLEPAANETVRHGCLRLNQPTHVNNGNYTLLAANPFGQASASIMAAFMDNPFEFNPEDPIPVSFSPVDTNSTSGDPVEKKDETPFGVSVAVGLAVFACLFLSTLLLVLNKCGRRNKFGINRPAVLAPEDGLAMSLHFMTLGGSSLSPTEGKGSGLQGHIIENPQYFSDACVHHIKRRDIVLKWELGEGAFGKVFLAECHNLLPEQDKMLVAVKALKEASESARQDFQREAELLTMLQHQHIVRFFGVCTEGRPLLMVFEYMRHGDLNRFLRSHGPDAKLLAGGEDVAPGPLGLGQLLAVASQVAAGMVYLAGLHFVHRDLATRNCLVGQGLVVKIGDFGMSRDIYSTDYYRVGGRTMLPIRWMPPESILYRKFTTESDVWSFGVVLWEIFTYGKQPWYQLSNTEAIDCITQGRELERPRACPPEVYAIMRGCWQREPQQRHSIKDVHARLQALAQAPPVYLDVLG

What is called inhibition is the relative decrease from the control value, in per cent. For the compound `Nc1nc(-c2ccc3c(c2)C(=Cc2cc(Br)c(O)c(Br)c2)C(=O)N3)cs1`, the inhibition in experiment [1] was 0.99%; in [2] it was -1.8%; in [3], -1%; in experiment [4], -0.24%; in experiment [5] it was 3.72%; in experiment [6], 0.05%. Moreover, the inhibition in [7] was 37.1%; in [8], -1.13%; in [9], -0.19%; in experiment [10] it was 1.01%.

As for `COC(=O)Nc1nc2cc(Oc3ccc(NC(=O)Nc4cccc(C(=O)O)c4)cc3)ccc2[nH]1`, the inhibition was -0.23% in experiment [1]; -2.22% in [2]; 0.87% in experiment [3]; 1.97% in [4]; 7.16% in [5]; -0.91% in experiment [6]. Moreover, the inhibition in [7] is 17.4%; in experiment [8], -0.08%; in experiment [9], 0.6%; in experiment [10], 1.98%.

On to `CS(=O)(=O)CCNCc1ccc(-c2ccc3ncnc(Nc4ccc(OCc5cccc(F)c5)c(C(F)(F)F)c4)c3c2)o1`, for which the inhibition in experiment [1] amounted to 1.13%; in experiment [2], 3.58%; in experiment [3], 4.26%; in experiment [4] it was 4.55%; in experiment [5], 5.67%; in experiment [6] it was 4.87%. Further, the inhibition came out at 10.5% in experiment [7], 0.57% in experiment [8], 1.13% in experiment [9] and 1.7% in experiment [10].

As to `CCn1c(-c2nonc2N)nc2cncc(C(=O)N3CC[C@H](N)C3)c21`, the inhibition in experiment [1] turned out to be 1.83%; in experiment [2] it was 4.37%; in experiment [3], 3.68%; in experiment [4], 11.3%; in experiment [5] it was 11.4%; in experiment [6] it was 2.94%. The inhibition in [7] was found to be 2.95%; in experiment [8], 1.08%; in experiment [9] it was 1.01%; in experiment [10], 0.41%.

`O=C1Nc2ccc(C(=O)c3ccco3)cc2C1=Cc1cc(Cl)c(O)c(Cl)c1`: the inhibition in [1] is -0.93%; in experiment [2] it was 3.56%; in experiment [3] it was 9.55%; in [4] it was 2.1%; in [5], 3.01%; in experiment [6] it was 38.9%. The inhibition is 85.3% in experiment [7], 1.92% in [8], 6.27% in experiment [9] and 4.97% in [10].

Consider `NCc1ccc(-c2nc(-c3ccc(Cl)c(O)c3)c(-c3ccncc3)[nH]2)cc1`, for which the inhibition in experiment [1] is 1.13%; in experiment [2] it was 6.38%; in [3], 33%; in [4], 4.33%; in experiment [5], 21%; in experiment [6] it was -1.81%. Also, the inhibition in experiment [7] was 1.42%; in [8] it was -0.36%; in experiment [9], -0.9%; in experiment [10], -4.35%.

Take `CNC(=O)c1cncc(/C=C/c2c(Cl)cccc2Cl)c1`: the inhibition in [1] was 1%; in [2], 5.68%; in experiment [3], 23.4%; in experiment [4] it was 5.91%; in [5], 3.57%; in experiment [6], 8.81%. For the same compound, the inhibition in [7] is 38.8%; in [8], 0.26%; in [9] it was 11%; in experiment [10] it was 2.22%.

In the case of `COc1ccc2cc(-c3c(-c4ccncc4)nc(-c4ccc([S+](C)[O-])cc4)n3C)ccc2c1` (stereo not given), the inhibition in experiment [1] is -1.16%; in experiment [2], 4.18%; in experiment [3], 5.59%; in experiment [4], 53.3%; in experiment [5], 83.2%; in [6], 4.52%. In addition, the inhibition in [7] was 8.26%; in experiment [8] it was 0.59%; in [9], 0.47%; in experiment [10], 2.78%.

Turning to `CCCN1CCC=C(c2ccc(Nc3nc(Nc4ccccc4C(N)=O)c4cc[nH]c4n3)c(C)c2)C1`, the inhibition in [1] stood at 1.61%; in experiment [2], 6.08%; in experiment [3] it was 8.24%; in experiment [4], 3.32%; in experiment [5], 3.76%; in experiment [6], 26.4%. The inhibition in experiment [7] amounted to 70.1%; in experiment [8] it was 1%; in [9] it was 12.7%; in experiment [10], 2.13%.

For the compound `Nc1ncnc2occ(-c3ccc(NC(=O)Nc4cc(C(F)(F)F)cc(C(F)(F)F)c4)cc3)c12`, the inhibition in experiment [1] was -6.95%; in [2], 3.65%; in experiment [3] it was 6.33%; in [4], 29.1%; in [5], 77.5%; in experiment [6], 4.85%. In addition, the inhibition in experiment [7] is 33.8%; in experiment [8] it was 1.04%; in experiment [9] it was 1.13%; in [10] it was 37.1%.

As for `CCCN1CCC(Oc2cc(Nc3nc(Nc4cccc(F)c4C(N)=O)c4cc[nH]c4n3)c(OC)cc2Cl)CC1`, the inhibition was 2.76% in [1]; 1% in experiment [2]; 3.16% in experiment [3]; 4.02% in experiment [4]; 10.1% in experiment [5]; -2.66% in experiment [6]. The inhibition in experiment [7] is 1.46%; in experiment [8] it was -0.19%; in experiment [9] it was 2.16%; in experiment [10], 2.22%.

With `COc1ccc(-c2coc3ncnc(N)c23)cc1`, the inhibition in experiment [1] was -0.96%; in [2], 3.6%; in experiment [3], 5.59%; in experiment [4] it was 2.58%; in [5], 7.38%; in experiment [6], 0.94%. Besides, the inhibition is -4.86% in [7], 0.34% in experiment [8], 1.05% in experiment [9] and 1.6% in experiment [10].

In the case of `CCn1c(-c2nonc2N)nc2c(C#CC(C)(C)O)nc(OC[C@@H](N)c3ccccc3)cc21`, the inhibition in experiment [1] was 1.52%; in [2] it was 1.68%; in experiment [3] it was 6.92%; in [4] it was 1.25%; in experiment [5], 10.4%; in [6] it was -2.6%. The inhibition in experiment [7] was 2.87%; in [8], 0.28%; in experiment [9] it was 5.21%; in [10], -0.3%.

Take `CCn1c(-c2nonc2N)nc2c(C#CC(C)(C)O)nc(CN3CCCC3)cc21`: the inhibition is -0.03% in experiment [1]; -0.24% in experiment [2]; 1.81% in experiment [3]; 2.79% in experiment [4]; 3.96% in experiment [5]; -0.12% in [6]. The inhibition in experiment [7] was -4.05%; in experiment [8] it was -0.98%; in [9] it was -1.32%; in experiment [10] it was -2.07%.

With `COc1ccc(-c2nn3ncccc3c2-c2ccnc(Nc3ccc(Cl)c(C(F)(F)F)c3)n2)cc1`, the inhibition in [1] was -1.11%; in experiment [2], 1.4%; in experiment [3] it was 1.86%; in [4] it was 4.94%; in experiment [5], 4.42%; in experiment [6], 0.89%. Moreover, the inhibition is 13.3% in experiment [7], 0.86% in experiment [8], 1.6% in experiment [9] and -2.59% in experiment [10].

Turning to `COc1ccc(COc2ccc(Cc3cnc(N)nc3N)cc2OC)cc1`, the inhibition stood at 0.65% in experiment [1]; 1.62% in [2]; 2.91% in [3]; 2.2% in experiment [4]; 8.78% in [5]; 0.7% in experiment [6]. In addition, the inhibition in [7] is -8.3%; in [8], 2.24%; in experiment [9], 3.64%; in [10], 32.4%.

With `COc1cc(C=NNc2ncnc3c2cnn3-c2ccccc2)ccc1O`, the inhibition in experiment [1] was 43.1%; in experiment [2], 4.48%; in experiment [3], 12.9%; in [4], 13%; in experiment [5] it was 52.4%; in [6], 10.8%. Moreover, the inhibition in [7] worked out at 51.1%; in experiment [8], 1.06%; in experiment [9], 5.3%; in [10], 3.95%.
